Among the data in PubChem BioAssay (NCATS) are Potency and viability (% of control) values, retold here.

Molecules are shown by their SMILES. Where “and” joins values, the source holds several entries; their conditions need not be identical. Identical values can stand only once. Inconclusive results are not listed. Where a call stands in place of a potency, no number is given. Values without a mark were called inactive. Calls of active or inactive are those of the source. Calls come from the whole dose curve; as a rule, active = well fitted cell-killing curve with a large enough effect; inconclusive = small, poorly fitted or top-dose-only effect, or effect the other way; inactive = no such curve, though single readings can be large or run the other way.
Potency is the fitted concentration of half-maximal effect.

A short description of this experiment: Viability qHTS for spleen associated tyrosine kinase inhibitor (SYKi) naive MV4-11 cells (AID 1963823). Note: nearly all actives have a fitted effect of over 40% in size. The conditions noted are these: MV4-11 AML viability, CellTiter-Glo luminescence, 72 h; series mostly up to 45 µM. From the text:
Department of Medicine, Hematology/Oncology
University Hospital Frankfurt, Germany.
Trials have shown promising clinical activity of the selective SYK inhibitor entospletinib in patients with high expressing HOXA9/MEIS1 acute leukemias. As the development of resistance mechanisms is a common problem in the use of targeted drugs, we performed a chemical library screen to identify drug sensitivities in SYK inhibitor resistant AML cells. […] Glucocorticoids are potent immunosuppressants which work in part by inhibiting the transcription of cytokine genes.
Described herein is a viability screen to look for activity in the SYK inhibitor naive cell line against four NCATS compound libraries (MIPE 5.0, NPC, NPACT, and Kinase) totaling 11372 compounds. Active hits were reacquired for confirmation and further secondary assay testing.
SEQUENCE No. (e.g., 1, 2, 3, etc.); […] (e.g., Cells, Incubation, Reagent, etc.); VALUE; DESCRIPTION.
1; Media; 2uL; white, solid-bottom Corning assay plate.
2; Compounds; 23nL; Echo acoustic dispenser.
3; Cell; 5uL; 500 cells per well.
4: Incubation; 72hr; 37 C, 5% CO2, 95% humidity.
5; Reagent; 3uL; CellTiter-Glo reagent (Promega).
6; Incubation; 10min; room temperature.
7; Detection; Luminescence; ViewLux plate reader (PerkinElmer).
NOTES (numbers refer to Sequence numbers above
1. Quantitative high-throughput screening (qHTS) of small molecule compounds was conducted on naive SYKi MV4-11 cell line.
2. Twenty-three nanoliter of small molecule compounds were added to each assay plates using the Echo acoustic dispenser (Beckman Coulter).
3. Cells were seeded into the assay plates at a final density of 500 cells in 5uL of media per well using the Multi-drop Combi dispenser.
4. Plates were covered with stainless steel gasketed lids and incubated for 72 hours at standard cell culture conditions.
5. Viability was assessed by adding 3uL of CellTiter-Glo detection reagent (Promega).
6. Plates were covered with gasket lids and incubated for 10 minutes at room temperature.
7. Luminescence was measured on a ViewLux plate reader (PerkinElmer).
On the technique in general: Quantitative high-throughput screening tests each substance at several concentrations.
As for `O=C(O[C@H]1[C@@H]2C[C@@H]3OC[C@](O)([C@@H]1Cl)[C@H]2C(O[C@@H]1O[C@H](CO)[C@@H](O)[C@H](O)[C@H]1O)O3)c1ccc(O)c(O)c1` (stereo not given in full), the Potency entry is “inactive”.

Consider `O=S(=O)(O)c1ccc(O)cc1`, for which the Potency result is “inactive”.

`CC(=O)NCc1c(I)c(NC(C)=O)c(I)c(C(=O)O)c1I`: the Potency entry is “inactive”.

On to `Cc1cccc(C#Cc2cc(F)cc(C#N)c2)n1`, for which the Potency entry is “inactive”.

Regarding `CC(c1cc2ccccc2s1)N(O)C(N)=O` (stereo not given), the Potency entry was “inactive”.

For `c1cc(CN2CCCNCCNCCCNCC2)ccc1CN1CCCNCCNCCCNCC1`, the Potency result was “inactive”.

In the case of `CC(C)CC1NC(=O)C(C)NC(=O)C(CC(C)C)OC(=O)CCCNC1=O` (stereo not given), the Potency entry is “inactive”.

As to `Cc1[nH]nc2ccc(-c3cncc(OC[C@@H](N)Cc4ccccc4)c3)cc12`, the Potency was 82 nM (active) and 132 nM (active).

On to `NS(=O)(=O)c1cc2c(cc1Cl)NC=NS2(=O)=O`, for which the Potency entry is “inactive”.

For the compound `O=C(O)CCc1cc2ccoc2cc1O[C@@H]1O[C@H](CO[C@@H]2OC[C@](O)(CO)[C@H]2O)[C@@H](O)[C@H](O)[C@H]1O`, the Potency entry was “inactive”.

For the compound `C=C(C(=O)O)C1CCC2(C)CCC(O)C(=C)C2C1` (stereo not given), the Potency result is “inactive”.

As to `Nc1ccc(F)cc1NC(=O)c1ccc(CNC(=O)/C=C/c2cccnc2)cc1`, the Potency was 1.66 µM (active).

`CC/C=C\[C@H](O)[C@H](O)C1=C(C)C(=O)[C@]2(O1)C(=O)N[C@@](O)(C(=O)c1ccccc1)[C@@H]2O`: the Potency entry was “inactive”.

Regarding `C=CC(=O)N1CCc2ccc(-n3c(=O)ccc4cnc5ccc(-c6cnn(C)c6)cc5c43)cc21`, the Potency was 0.632 µM (active).

As for `C=C(C)C(=O)OC1[C@@H]2C(=C)C(=O)O[C@@H]2C[C@@H](C)[C@@H]2C=CC(=O)[C@@]12C` (stereo not given in full), the Potency is 2.27 µM (active).

For `O=C(OC1CN2CCC1CC2)N1CCc2ccccc2C1c1ccccc1` (stereo not given), the Potency is 18.4 µM (active).

Consider `COc1c2c(c(C)c3c1C(=O)OC3)OC1(C)CC(O)C34OC(OC)(CCC3(C)C1C2)OC4(C)CO` (stereo not given), for which the Potency entry is “inactive”.

In the case of `COC(=O)[C@H]1[C@H]2C[C@@H]3c4[nH]c5cc(OC)ccc5c4CCN3C[C@H]2C[C@@H](OC(=O)COc2ccc(OC)cc2)[C@@H]1OC`, the Potency result is “inactive”.

Consider `Cn1cc(-c2ccc(S(=O)(=O)n3ccc(/C=C/C(=O)Nc4ccccc4N)c3)cc2)cn1`, for which the Potency is 651 nM (active) and 934 nM (active).

Regarding `CCc1cc(CC[C@]2(C3CCCC3)CC(O)=C(Cc3nc4nc(C)cc(C)n4n3)C(=O)O2)cc(CC)n1`, the Potency is 10.3 µM (active).

As to `C=C1C[C@]23C[C@@]1(O)CC[C@H]2[C@@]12C=C[C@H](O)[C@@](C)(C(=O)O1)[C@H]2[C@@H]3C(=O)O`, the Potency entry was “inactive”.

For `CC(=O)[C@@]1(O)CC[C@H]2[C@@H]3C[C@H](C)C4=CC(=O)C=C[C@]4(C)[C@@]3(F)[C@@H](O)C[C@@]21C`, the Potency entry is “inactive”.

As for `Cc1ccc(NC(=O)Nc2nnc(Sc3ncnc4cc(OCCCN5CCOCC5)ccc34)s2)cc1`, the Potency is 0.0148 µM (active).

As to `CSc1ccc2c(c1)N(CCC1CCCCN1C)c1ccccc1S2` (stereo not given), the Potency is 15 µM (active).

As for `CC1=CC(=O)CC(C)(C)C1CO[C@@H]1O[C@H](CO)[C@@H](O)[C@H](O)[C@H]1O` (stereo not given in full), the Potency entry is “inactive”.

With `COC(=O)C1=CO[C@@H](O[C@@H]2O[C@H](CO[C@@H]3O[C@H](COC(=O)/C=C/c4cc(OC)c(O)c(OC)c4)[C@@H](O)[C@H](O)[C@H]3O)[C@@H](O)[C@H](O)[C@H]2O)[C@@H]2C(CO)=CC[C@H]12`, the Potency entry was “inactive”.

Take `c1ccc(-c2[nH]ncc2-c2ccnc3ccccc23)nc1`: the Potency result is “inactive”.

Consider `CC(O)COc1ccccc1` (stereo not given), for which the Potency result is “inactive”.

Turning to `C=C1C(OC(C)=O)CCC2(C)CCC(C(C)(C)O)CC12` (stereo not given), the Potency result is “inactive”.

`COC(=O)C1=CO[C@@H](O[C@@H]2O[C@H](CO)[C@@H](O)[C@H](O)[C@H]2O)[C@@H]2C(C)CC(=O)[C@]12O` (stereo not given in full): the Potency entry was “inactive”.

For the compound `CC1OC(OCC2OC(OC3CCC4(C)C(CCC5(C)C4CC=C4C6CC(C)(C)CCC6(C(=O)OC6OC(CO)C(O)C(O)C6O)CCC45C)C3(C)CO)C(O)C(O)C2O)C(O)C(O)C1O` (stereo not given), the viability (% of control) was 79.6% [at 9.25 µM].

For `COc1ccc(CCN(C)CCCOc2ccc(S(=O)(=O)c3[nH]c4ccccc4c3C(C)C)cc2)cc1OC`, the Potency was 7.42 µM (active).

Turning to `CN(C)C(=O)NC1(c2ccccc2)CCN(CCC[C@]2(c3ccc(Cl)c(Cl)c3)CCCN(C(=O)c3ccccc3)C2)CC1`, the Potency is 2.59 µM (active).

As to `CNS(=O)(=O)c1ccc2c(c1)/C(=C/c1[nH]c3c(c1CCCN1CCN(C)CC1)CCCC3)C(=O)N2`, the Potency is 0.186 µM (active).

For the compound `Cc1nc2ccc(CN(C)c3ccc(C(=O)NC(CCC(=O)O)C(=O)O)s3)cc2c(=O)[nH]1` (stereo not given), the Potency is 0.0065 µM (active).

As for `Nc1[nH]nc2nnc(-c3c(-c4ccccc4)nn4ccccc34)cc12`, the Potency was 9.2 µM (active).

For `CC(C)=CCc1cc(C(O)C2NC(=O)CNC(=O)C(Cc3c[nH]c4ccccc34)NC(=O)C3CCCN3C(=O)CNC(=O)C(C(C)C)NC(=O)CNC2=O)ccc1O` (stereo not given), the viability (% of control) is 78.4% [at 9.25 µM].

Turning to `COC(=O)C1=CO[C@@H](O[C@@H]2O[C@H](CO)[C@@H](O)[C@H](O)[C@H]2O)[C@@H]2[C@@](C)(O)[C@@H](O)C[C@]12O`, the Potency result was “inactive”.

For `CNC(=O)c1ccc(Nc2ncc(C(F)(F)F)c(NCc3nccnc3N(C)S(C)(=O)=O)n2)cc1`, the Potency is 130 nM (active) and 332 nM (active).

With `CCN(CC)CCOC(=O)C1(C2CCCCC2)CCCCC1`, the Potency entry is “inactive”.
